Shown are actives, neighbours in structure and some others; about 1.8% of the full set was active somewhere.
ERp5 inh: blocks human ERp5 reductase activity on insulin. AID 651711. ERp5 insulin aggregation, absorbance 650 nm, 90 min. inhibition, % at 9.99 µM. 350,000 compounds, 0.05% hits. Q15084;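 active means mean replicate inhibition above about 25%, with every replicate also reaching it, limit read from the data, passing the limit was not always enough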
AF4-AF9 inh: MLL-AF4/AF9 protein interaction inhibition; AlphaScreen, biotin-AF4 peptide binding to FLAG-AF9; inhibition, % at 10 µM; 350,000 compounds, 0.47% hits; AID 651704;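 active means every replicate reaching a set inhibition limit, whatever the replicate mean, cut at about 25% in these data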
DENV2 CPE rescue: DENV2-induced cell death inhibition; DENV2-infected cells, cytopathic effect rescue, plate reader; CPE inhibition, % at 9.99 µM; 350,000 compounds, 1.7% hits; in the data active means CPE inhibition above about 20%, passing the limit was not always enough; tested in BHK-21 cells
ERAP1 HTS inh: inhibitors of human ERAP1 aminopeptidase. Q9NZ08. 340,000 compounds, 0.15% hits. recombinant ERAP1, Leu-AMC fluorescence, 60 min. inhibition, % at 10.7 µM;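 active means mean replicate inhibition of at least 30%, or all replicates individually reaching that 30% level; inactive means mean below 30% and not every replicate reaching it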
PDI inh: blocks human protein disulfide isomerase activity | PDI insulin aggregation turbidity, A650, 90 min | inhibition, % at 10 µM | P07237 | 350,000 compounds, 0.052% hits;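 active means mean inhibition across replicates of 30% or more, whatever share of single replicates reach that level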
Target sequence (P07237 whole entry, looked up): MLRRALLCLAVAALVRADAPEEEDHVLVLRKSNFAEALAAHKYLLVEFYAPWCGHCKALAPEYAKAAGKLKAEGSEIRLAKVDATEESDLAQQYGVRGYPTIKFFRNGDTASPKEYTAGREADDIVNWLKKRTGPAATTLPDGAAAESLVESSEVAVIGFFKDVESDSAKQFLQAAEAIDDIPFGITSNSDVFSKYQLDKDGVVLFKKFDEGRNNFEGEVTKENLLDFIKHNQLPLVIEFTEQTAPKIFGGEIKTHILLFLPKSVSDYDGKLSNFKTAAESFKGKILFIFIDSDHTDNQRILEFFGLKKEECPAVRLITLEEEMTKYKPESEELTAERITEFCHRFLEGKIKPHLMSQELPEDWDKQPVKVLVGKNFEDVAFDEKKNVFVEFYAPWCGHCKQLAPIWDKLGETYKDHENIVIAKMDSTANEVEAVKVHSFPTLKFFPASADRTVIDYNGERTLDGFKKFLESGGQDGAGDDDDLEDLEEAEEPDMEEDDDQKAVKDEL
Numbers stand for hits; ! = not confirmed by another sample.

Results for CNC[C@@H]1OCCCC[C@H](C)Oc2ccc(NS(C)(=O)=O)cc2C(=O)N([C@@H](C)CO)C[C@@H]1C ?
ERp5 inh: inactive; AF4-AF9 inh: inactive; DENV2 CPE rescue: 132; ERAP1 HTS inh: inactive

Results for N#C[C@H]1[C@H](c2ccc(-c3cccnc3)cc2)[C@@H](CO)N1C(=O)C1CCC1 ?
ERp5 inh: inactive; AF4-AF9 inh: inactive; DENV2 CPE rescue: inactive; ERAP1 HTS inh: inactive

Results for COc1ccc(CN=C(C#N)C2=C(O)c3ccccc3C2=O)cc1 ?
AF4-AF9 inh: inactive; DENV2 CPE rescue: inactive; ERAP1 HTS inh: inactive; PDI inh: inactive

Results for CN(C)CCN(C(=O)c1cccc2ccccc12)c1nc2cc3c(cc2s1)OCO3 ?
ERp5 inh: inactive; AF4-AF9 inh: 28; DENV2 CPE rescue: inactive; ERAP1 HTS inh: inactive; PDI inh: inactive

How did C[C@H](CO)N1C[C@H](C)[C@@H](CN(C)C(=O)CCCN(C)C)OCCCC[C@H](C)Oc2ccc(NC(=O)CCCN(C)C)cc2C1=O do in these assays?
ERp5 inh: inactive; AF4-AF9 inh: inactive; DENV2 CPE rescue: 84.8; ERAP1 HTS inh: inactive

Results for CC(C)NC(=O)Nc1ccc2c(c1)C(=O)N([C@H](C)CO)C[C@H](C)[C@H](CN(C)C(=O)c1ccccc1)OCCCC[C@@H](C)O2 ?
ERp5 inh: inactive; AF4-AF9 inh: inactive; DENV2 CPE rescue: inactive; ERAP1 HTS inh: inactive

Results for COc1ccc2c3c(n(C)c2c1)[C@H](CO)NCC31CCN(Cc2cc(-c3ccccc3)on2)CC1 ?
ERp5 inh: inactive; AF4-AF9 inh: 39; DENV2 CPE rescue: inactive; ERAP1 HTS inh: inactive

What do the screens show for `CS(=O)(=O)N1CCc2cc(C(=O)N3CCN(c4ccccc4)CC3)ccc21`?
ERp5 inh: inactive; AF4-AF9 inh: inactive; DENV2 CPE rescue: 23; ERAP1 HTS inh: inactive; PDI inh: inactive

What do the screens show for `COc1ccc(NC(=O)Nc2ccc3c(c2)C(=O)N([C@H](C)CO)C[C@@H](C)[C@@H](CN(C)C(=O)C2CCCCC2)OCCCC[C@H](C)O3)cc1`?
ERp5 inh: inactive; AF4-AF9 inh: inactive; DENV2 CPE rescue: 46!; ERAP1 HTS inh: inactive; PDI inh: inactive

Results for Cc1ccc(S(=O)(=O)N(C)C[C@@H]2Oc3ccc(NS(=O)(=O)c4ccc(F)cc4)cc3C(=O)N([C@@H](C)CO)C[C@@H]2C)cc1 ?
DENV2 CPE rescue: inactive

What do the screens show for `CN1CCN(c2ccc(NC(=O)c3sc4ccccc4c3Cl)cc2)CC1`?
ERp5 inh: inactive; AF4-AF9 inh: inactive; DENV2 CPE rescue: inactive; ERAP1 HTS inh: inactive; PDI inh: inactive

Results for O=C1COCCOCCOCC(=O)NCCN1 ?
ERp5 inh: inactive; AF4-AF9 inh: inactive; DENV2 CPE rescue: inactive; ERAP1 HTS inh: inactive; PDI inh: inactive

Results for C[C@@H]1CN([C@@H](C)CO)C(=O)c2cccc(NC(=O)CCCCCC(=O)Nc3ccccc3N)c2O[C@H]1CN(C)Cc1ccc(Cl)c(Cl)c1 ?
ERp5 inh: inactive; AF4-AF9 inh: inactive; DENV2 CPE rescue: inactive; ERAP1 HTS inh: inactive

How did Cc1ccccc1S(=O)(=O)N1C[C@@H](O)COC[C@@H]2O[C@H](CC(=O)N3CCC(Cc4ccccc4)CC3)CC[C@H]21 do in these assays?
ERp5 inh: inactive; AF4-AF9 inh: inactive; DENV2 CPE rescue: inactive; ERAP1 HTS inh: inactive

What do the screens show for `C[C@H](CO)N1C[C@H](C)[C@H](CN(C)S(=O)(=O)c2ccccc2)Oc2ncc(C#CCN(C)C)cc2C1=O`?
ERp5 inh: inactive; AF4-AF9 inh: inactive; DENV2 CPE rescue: inactive; ERAP1 HTS inh: inactive

Results for CCCCCCCCN1C(=O)[C@@H](CC(=O)NCc2cccc(C(F)(F)F)c2)C[C@@]2(C(=O)OC)C1=C[C@H](C(C)(C)C)O[C@@H]2C ?
ERp5 inh: inactive; AF4-AF9 inh: inactive; DENV2 CPE rescue: inactive; ERAP1 HTS inh: inactive

Results for COc1ccc(S(=O)(=O)Nc2ccc3c(c2)C(=O)N([C@@H](C)CO)C[C@@H](C)[C@@H](CN(C)C(=O)Cc2ccccc2)OCCCC[C@@H](C)O3)cc1 ?
ERp5 inh: inactive; AF4-AF9 inh: inactive; DENV2 CPE rescue: 21; ERAP1 HTS inh: inactive

How did CO[C@H]1CN(C)C(=O)c2cc(NS(=O)(=O)c3ccccc3F)ccc2OC[C@@H](C)NC[C@@H]1C do in these assays?
ERp5 inh: inactive; AF4-AF9 inh: inactive; DENV2 CPE rescue: 65; ERAP1 HTS inh: inactive

How did CC(C)(C)N(Cc1ccccc1)C(=O)COC(=O)C1CCN(c2ccc(C(F)(F)F)cn2)CC1 do in these assays?
ERp5 inh: inactive; AF4-AF9 inh: inactive; DENV2 CPE rescue: 44; ERAP1 HTS inh: inactive; PDI inh: inactive

How did O=C(C1CCOCC1)N1CC(=O)N2[C@H](C1)[C@@H](c1ccc(-c3ccccc3F)cc1)[C@@H]2CO do in these assays?
ERp5 inh: inactive; AF4-AF9 inh: inactive; DENV2 CPE rescue: 23.0; ERAP1 HTS inh: inactive

Source: PubChem (Broad Institute)
